Test results as given in PubChem BioAssay (NCATS).
Inconclusive results are not listed. The source made the active and inactive calls. Calls come from the whole dose curve; as a rule, active = well fitted inhibition curve with a large enough effect; inconclusive = small, poorly fitted or top-dose-only effect; inactive = flat fitted curve, though single readings scatter.

What was measured:
[1] = qHTS profiling for inhibitors of Plasmodium falciparum proliferation (AID 504749);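 note: 0% = DMSO vehicle and full inhibition = artemisinin control; nearly all actives have a fitted effect of over 60% in size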; settings: P. falciparum in erythrocytes, SYBR Green DNA, 72 h, at 28.7 µM (top of the series)
In short: (§1)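 Parasite proliferation within erythrocytes, 72 h exposure. Endpoint: SYBR Green I fluorescence after overnight lysis at room temperature. Controls: 0.29 uM artemisinin, DMSO.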

[2] = tested on: 3D7; test: as above; settings: P. falciparum in erythrocytes, SYBR Green DNA, 72 h; series mostly up to 28.7 µM
In short: as §1

[3] = tested on: 7G8; test: as above; settings: P. falciparum in erythrocytes, SYBR Green DNA, 72 h; series mostly up to 28.7 µM
In short: as §1

[4] = tested on: AA1029; test: as above; settings: P. falciparum in erythrocytes, SYBR Green DNA, 72 h; series mostly up to 28.7 µM
In short: as §1

[5] = tested on: AS120; test: as above; settings: P. falciparum in erythrocytes, SYBR Green DNA, 72 h; series mostly up to 28.7 µM
In short: as §1

[6] = tested on: ATS189; test: as above; settings: P. falciparum in erythrocytes, SYBR Green DNA, 72 h; series mostly up to 28.7 µM
In short: as §1

[7] = tested on: ATS95; test: as above; settings: P. falciparum in erythrocytes, SYBR Green DNA, 72 h; series mostly up to 28.7 µM
In short: as §1

[8] = tested on: C2A; test: as above; settings: P. falciparum in erythrocytes, SYBR Green DNA, 72 h; series mostly up to 28.7 µM
In short: as §1

[9] = tested on: CP185; test: as above; settings: P. falciparum in erythrocytes, SYBR Green DNA, 72 h; series mostly up to 28.7 µM
In short: as §1

[10] = tested on: CP191; test: as above; settings: P. falciparum in erythrocytes, SYBR Green DNA, 72 h; series mostly up to 28.7 µM
In short: as §1

[11] = tested on: CP192; test: as above; settings: P. falciparum in erythrocytes, SYBR Green DNA, 72 h; series mostly up to 28.7 µM
In short: as §1

[12] = tested on: CP194; test: as above; settings: P. falciparum in erythrocytes, SYBR Green DNA, 72 h; series mostly up to 28.7 µM
In short: as §1

[13] = tested on: CP201; test: as above; settings: P. falciparum in erythrocytes, SYBR Green DNA, 72 h; series mostly up to 28.7 µM
In short: as §1

[14] = tested on: CP203; test: as above; settings: P. falciparum in erythrocytes, SYBR Green DNA, 72 h; series mostly up to 28.7 µM
In short: as §1

[15] = tested on: CP211; test: as above; settings: P. falciparum in erythrocytes, SYBR Green DNA, 72 h; series mostly up to 28.7 µM
In short: as §1

[16] = tested on: CP215; test: as above; settings: P. falciparum in erythrocytes, SYBR Green DNA, 72 h; series mostly up to 28.7 µM
In short: as §1

[17] = tested on: CP217; test: as above; settings: P. falciparum in erythrocytes, SYBR Green DNA, 72 h; series mostly up to 28.7 µM
In short: as §1

[18] = tested on: CP237; test: as above; settings: P. falciparum in erythrocytes, SYBR Green DNA, 72 h; series mostly up to 28.7 µM
In short: as §1

[19] = tested on: CP238; test: as above; settings: P. falciparum in erythrocytes, SYBR Green DNA, 72 h; series mostly up to 28.7 µM
In short: as §1

Cn1c(=O)c2c(ncn2CCO)n(C)c1=O
inactive: activity, negative = inhibition ([1]; parasite line A) 2.6% | activity, negative = inhibition ([1]; parasite line B) -3.88% | Potency [2] | Potency [3] | Potency [4] | Potency [5] | Potency [6] | Potency [7] | Potency [8] | Potency [9] | outcome [10] | outcome [11] | outcome [12] | outcome [13] | Potency [14] | outcome [15] | Potency [16] | outcome [17] | Potency [18] | Potency [19]

CC(=O)NCc1c(I)c(NC(C)=O)c(I)c(C(=O)O)c1I
inactive: activity, negative = inhibition ([1]; parasite line A) 10.9% | activity, negative = inhibition ([1]; parasite line B) 6.96% | Potency [2] | Potency [3] | Potency [4] | Potency [5] | Potency [6] | Potency [7] | Potency [8] | Potency [9] | outcome [10] | outcome [11] | outcome [12] | outcome [13] | Potency [14] | outcome [15] | Potency [16] | outcome [17] | Potency [18] | Potency [19]

CCCCCCCCCCCCCCCCN
inactive: activity, negative = inhibition ([1]; parasite line A) 0.565% | activity, negative = inhibition ([1]; parasite line B) 3.84% | Potency [2] | Potency [3] | Potency [4] | Potency [5] | Potency [6] | Potency [7] | Potency [8] | Potency [9] | outcome [10] | outcome [11] | outcome [12] | outcome [13] | Potency [14] | outcome [15] | Potency [16] | outcome [17] | Potency [18] | Potency [19]

Cc1ccc(S(=O)(=O)NC(=O)NC2CCCCCCC2)cc1
inactive: activity, negative = inhibition ([1]; parasite line A) 11.2% | activity, negative = inhibition ([1]; parasite line B) 10.7% | Potency [2] | Potency [3] | Potency [4] | Potency [5] | Potency [6] | Potency [7] | Potency [8] | Potency [9] | outcome [10] | outcome [11] | outcome [12] | outcome [13] | Potency [14] | outcome [15] | Potency [16] | outcome [17] | Potency [18] | Potency [19]

CCOc1ccc(C(=O)OCCN(CC)CC)cc1
inactive: activity, negative = inhibition ([1]; parasite line A) 11.5% | activity, negative = inhibition ([1]; parasite line B) 3.64% | Potency [2] | Potency [3] | Potency [4] | Potency [5] | Potency [6] | Potency [7] | Potency [8] | Potency [9] | outcome [10] | outcome [11] | outcome [12] | outcome [13] | Potency [14] | outcome [15] | Potency [16] | outcome [17] | Potency [18] | Potency [19]

Nc1ccncc1N
inactive: activity, negative = inhibition ([1]; parasite line A) 9.9% | activity, negative = inhibition ([1]; parasite line B) 5.99% | Potency [2] | Potency [3] | Potency [4] | Potency [5] | Potency [6] | Potency [7] | Potency [8] | Potency [9] | outcome [10] | outcome [11] | outcome [12] | outcome [13] | Potency [14] | outcome [15] | Potency [16] | outcome [17] | Potency [18] | Potency [19]

Cc1cccc(C)c1NC(=O)CC12CCCN1CCC2
inactive: activity, negative = inhibition ([1]; parasite line A) 2.82% | activity, negative = inhibition ([1]; parasite line B) 0.226% | Potency [2] | Potency [3] | Potency [4] | Potency [5] | Potency [6] | Potency [7] | Potency [8] | Potency [9] | outcome [10] | outcome [11] | outcome [12] | outcome [13] | Potency [14] | outcome [15] | Potency [16] | outcome [17] | Potency [18] | Potency [19]

C=CCSCC1Nc2cc(Cl)c(S(N)(=O)=O)cc2S(=O)(=O)N1 (stereo not given)
inactive: activity, negative = inhibition ([1]; parasite line A) 8.77% | activity, negative = inhibition ([1]; parasite line B) 13.6% | Potency [2] | Potency [3] | Potency [4] | Potency [5] | Potency [6] | Potency [7] | Potency [8] | Potency [9] | outcome [10] | outcome [11] | outcome [12] | outcome [13] | Potency [14] | outcome [15] | Potency [16] | outcome [17] | Potency [18] | Potency [19]

O=C(Cn1ccnc1[N+](=O)[O-])NCc1ccccc1
inactive: activity, negative = inhibition ([1]; parasite line A) 12.6% | activity, negative = inhibition ([1]; parasite line B) 10.2% | Potency [2] | Potency [3] | Potency [4] | Potency [5] | Potency [6] | Potency [7] | Potency [8] | Potency [9] | outcome [10] | outcome [11] | outcome [12] | outcome [13] | Potency [14] | outcome [15] | Potency [16] | outcome [17] | Potency [18] | Potency [19]

O=C(O)c1ccccc1OP(=O)(O)O
inactive: activity, negative = inhibition ([1]; parasite line A) 4.92% | activity, negative = inhibition ([1]; parasite line B) 6.75% | Potency [2] | Potency [3] | Potency [4] | Potency [5] | Potency [6] | Potency [7] | Potency [8] | Potency [9] | outcome [10] | outcome [11] | outcome [12] | outcome [13] | Potency [14] | outcome [15] | Potency [16] | outcome [17] | Potency [18] | Potency [19]

NNC(=O)CP(=O)(c1ccccc1)c1ccccc1
inactive: activity, negative = inhibition ([1]; parasite line A) 8.38% | activity, negative = inhibition ([1]; parasite line B) 6.41% | Potency [2] | Potency [3] | Potency [4] | Potency [5] | Potency [6] | Potency [7] | Potency [8] | Potency [9] | outcome [10] | outcome [11] | outcome [12] | outcome [13] | Potency [14] | outcome [15] | Potency [16] | outcome [17] | Potency [18] | Potency [19]

Cc1cc(=O)[nH]c(=S)[nH]1
inactive: activity, negative = inhibition ([1]; parasite line A) 10.7% | activity, negative = inhibition ([1]; parasite line B) 5.6% | Potency [2] | Potency [3] | Potency [4] | Potency [5] | Potency [6] | Potency [7] | Potency [8] | Potency [9] | outcome [10] | outcome [11] | outcome [12] | outcome [13] | Potency [14] | outcome [15] | Potency [16] | outcome [17] | Potency [18] | Potency [19]
